Screens deposited in PubChem BioAssay by National Center for Advancing Translational Sciences (NCATS).
Six1-Eya2 inh: blocks human Six1 binding to Eya2; Q15475+O00167; AlphaScreen GST-Six1/His-Eya2 binding, biochemical; hits give low values; activity change, % (concentration not given with the values); 360,000 compounds, 0.56% hits; in the data active means activity change below about -65%; inconclusive means mostly about -30% to -63%; further: on the % scale 0 is the no-effect control and ±100 the full control effect
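Compounds are tested against tagged Six1 and Eya2 proteins bridged by glutathione donor and nickel acceptor beads; after a one-hour incubation at 37 °C without light, AlphaScreen emission is recorded.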
G9a block: inhibitors of human histone lysine methyltransferase G9a; Potency, µM (series often up to 102 µM), inactives show at the highest dose activity, negative = inhibition, most hits filed as inhibitors; AID 504332; 350,000 compounds, 8.8% hits; G9a H3K9 monomethylation, AlphaScreen, 2 h; Q96KQ7; further: potency means the concentration at half of the fitted maximal effect; on the % scale 0 is the no-effect control and ±100 the full control effect; nearly all actives have a fitted effect of over 75% in size
Target sequence (Q96KQ7 913-1193 limits assumed): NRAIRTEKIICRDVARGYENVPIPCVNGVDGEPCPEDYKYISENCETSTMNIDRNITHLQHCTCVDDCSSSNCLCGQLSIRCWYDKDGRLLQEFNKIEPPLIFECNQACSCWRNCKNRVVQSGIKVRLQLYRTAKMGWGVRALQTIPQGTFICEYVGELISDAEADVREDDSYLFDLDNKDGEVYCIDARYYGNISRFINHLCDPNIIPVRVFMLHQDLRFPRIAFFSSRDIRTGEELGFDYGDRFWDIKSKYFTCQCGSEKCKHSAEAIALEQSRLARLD
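AlphaScreen read-out: biotin-H3K9 peptide (500 nM) methylation by 20 nM enzyme with 20 uM SAM, 2 h at room temperature after 15 min compound preincubation; anti-monomethyl H3K9 antibody plus donor/acceptor beads, 10 min dark.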
HP1b binding inh: blocks HP1-beta chromodomain binding to methylated histone tails; P83916; AlphaScreen HP1-beta / biotin-H3K9me3 peptide binding; Potency, µM (series often up to 114 µM), without a hit: top-dose activity change, negative = inhibition, most hits filed as inhibitors; 390,000 compounds, 0.56% hits; AID 540317; further: potency means the concentration at half of the fitted maximal effect; nearly all actives have a fitted effect of over 70% in size
Target sequence (P83916 whole entry, looked up): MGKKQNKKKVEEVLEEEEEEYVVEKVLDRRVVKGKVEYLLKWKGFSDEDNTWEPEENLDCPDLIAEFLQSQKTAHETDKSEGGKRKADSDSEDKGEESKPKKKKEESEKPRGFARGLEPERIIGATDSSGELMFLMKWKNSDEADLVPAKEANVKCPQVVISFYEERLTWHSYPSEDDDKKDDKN
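AlphaScreen: HP1-beta (50 nM) preformed 30 min with biotin-H3(1-18)K9me3 peptide (50 nM) in PBS pH 7.4, 0.01% Tween-20. Compound added for 30 min at RT, then streptavidin donor/nickel chelate acceptor beads (10 ug/mL) for 30 min.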
BAZ2B inh: blocks human BAZ2B; Potency, µM (top dose mostly 114 µM), for inactives: top-dose activity change, negative = inhibition, most hits filed as inhibitors; 360,000 compounds, 4.4% hits; AID 504333; AlphaScreen BAZ2B-H3K14Ac peptide displacement; Q9UIF8; further: potency means the concentration at half of the fitted maximal effect; on the % scale 0 is the no-effect control and ±100 the full control effect; nearly all actives have a fitted effect of over 60% in size
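In this displacement format the biotinylated H3(5-23) peptide acetylated at Lys14 serves as ligand at 50 nM, with BAZ2B at 50 nM in PBS pH 7.4 containing 0.01% Tween-20. Donor and acceptor beads are 10 ug/mL final.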
JMJD2A Tudor: inhibitors of human JMJD2A Tudor domain | O75164 | AlphaScreen JMJD2A-Tudor / H3K4me3 peptide binding | Potency, µM (series often up to 114 µM), without a hit: at the top dose activity change, negative = inhibition, hits mostly inhibitors | 390,000 compounds, 4.4% hits | AID 504339; further: potency means the concentration at half of the fitted maximal effect; on the % scale 0 is the no-effect control and ±100 the full control effect; nearly all actives have a fitted effect of over 50% in size
CtBP-E1A blk: blocks the CtBP interaction with E1A | AlphaScreen GST-E1A/His-CtBP binding, 1536-well; hits give low values | AID 651724 | 340,000 compounds, 0.49% hits | activity change, % (concentration not given with the values); in the data active means activity change below about -65%; inconclusive means mostly about -30% to -63%; further: on the % scale 0 is the no-effect control and ±100 the full control effect
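Protein mix (5X: 125 nM each GST-E1A, His-CtBP) was incubated with pinned compound 2 h at 37 deg C in dark, in 50 mM Tris pH 8.0 buffer with 300 mM NaCl. Glutathione donor and nickel acceptor beads followed; AlphaScreen signal read after 1 h.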
* hit, by the source's call; ? = inconclusive; . = not tested or not shown; ! = not confirmed by another sample; [ ] = dose if it differs, or a comment. This is a sample that favours compounds with a hit; in the whole collection about 10% have one here. Unless noted, the call rests on the fitted dose curve; in most records, active means well fitted inhibition curve with a large enough effect; inconclusive means small, poorly fitted or top-dose-only effect; inactive means no such curve, though single readings can be large or run the other way.

SMILES	Six1-Eya2 inh	G9a block	HP1b binding inh	BAZ2B inh	JMJD2A Tudor	CtBP-E1A blk
Clc1ccc(C2Nc3cccc4cccc(c34)N2)cc1	-3	35µM*	-19%	?	?	0
CC(C)c1nc2sc3c(c2c(=O)o1)CCCC3	7	12%[59 µM]	35%	3%	17%	1
CNCCCC12CCC(c3ccccc31)c1ccccc12	-3	71µM*!	38%	-1%	-28%	-7
COc1ccc(NC(=S)NNc2ccc(S(=O)(=O)Nc3ccccc3C(=O)O)cc2[N+](=O)[O-])cc1	?	.	11µM*	7.1µM*	?	?
CC(=O)OC[C@@H]1CN(Cc2ccccc2)C[C@H](n2cnc3c(N4CCN(c5ccccc5)CC4)ncnc32)O1	?	.	.	.	.	-21
COc1cccc(CNC(=O)c2cc3c(s2)-c2c(C)cccc2OC3)c1	.	28%[59 µM]	83%	27%	51%	.
C=CCc1cc(C)ccc1OCC(O)CN1CCN(c2ccccc2)CC1 (centres undefined)	-16	?	40µM*	50µM*	2.8µM*	-15
O=C(Nc1nnc(-c2ccco2)o1)c1cccc(N2C(=O)CCC2=O)c1	-14	16µM*	-8%	22µM*	4.5µM*	-3
O=C(c1ccccc1)N1CCCC(C(=O)N2CCCCC2)C1 (centres undefined)	6	18%	45%	-3%	-7%	.
COc1ccc(C(=O)/C(C#N)=N/Nc2ccccc2[N+](=O)[O-])cc1	0	?	11%	-29%	-23%	-19
CCOc1ccccc1NC(=O)Cn1c(=O)ccc2cc(S(=O)(=O)N3CCCC3)ccc21	.	2%[59 µM]	11%[57 µM]	0%	-9%	.
O=[N+]([O-])c1cccc2ccc(/C=C/c3cccc(Br)c3)nc12	-24	?	-13%	?	?	6
COc1cc(/C=C/C(=O)c2c(O)cc(C)oc2=O)cc(OC)c1O	-14	45µM*	13%	?	-35%[57.1 µM]	-10
CCOc1ccccc1N1CCN(C(=O)c2ccc3[nH]c4c(c3c2)CCCC4)CC1	?	40µM*	?	40µM*	45µM*	-29
c1ccc(C[n+]2cccc(-c3ccccc3)c2)cc1	5	7%[59 µM]	21%	3%	-17%[57.1 µM]	1
CCOc1ccc(CN(CCc2ccc3c(c2)OCO3)Cc2cc(OC)cc(OC)c2)cc1	.	1.4µM*	?	?	4µM*	.
CCOc1cccc(=O)c2c(C)n(C)c(C)c12	-26	-13%[59 µM]	-25%	56µM*	?	-8
O=S(=O)(Nc1ccc2cn[nH]c2c1)c1cc(Br)ccc1Br	-4	.	31%	.	-23%	2
COc1ccc(C(O)c2nccc3cc(OC)c(OC)cc23)cc1OC (centres undefined)	0	3.5µM*	8%	56µM*	?	-6
Cc1ccc(C)c(OCC(=O)Nc2ccc(S(=O)(=O)Nc3ccccn3)cc2)c1	-14	50µM*	-16%	-5%	-23%[57.1 µM]	-8
Cc1c(C(=O)N(C)CCCCN2CCOCC2)oc2c(F)cccc12	4	1%[0.501 µM]	35%	-3%	-11%	3
O=C(CN1CCCCCC1)N/N=C/c1cccc(Cl)c1	-3	?	4%	50µM*	79µM*	8
C(=N\N=C\c1ccccn1)/c1ccccn1	-25	2%	59%	50µM*	?	-28
CN(C)c1oc(-c2ccccc2[N+](=O)[O-])nc1C#N	-8	7.1µM*	?	-38%	16µM*	.
c1cc(-c2ccc(N3CCOCC3)cc2)n2cnnc2c1	13	.	.	.	.	25
SMILES	Six1-Eya2 inh	G9a block	HP1b binding inh	BAZ2B inh	JMJD2A Tudor	CtBP-E1A blk
COC(=O)c1[nH]c2cccc(OC)c2c1NC(=O)CCN1CCSCC1	-1	5%	35%	1%	6%	?
COC(=O)c1ccc(N2OC3(C)C=CC2CC3)cc1 (centres undefined)	-4	45µM*	15%	10%	-8%	-19
CCCCCC(CC(=O)NO)C(=O)NC(C(=O)N1CCCC1CO)C(C)C (centres undefined)	-1	?	18%	2%	-12%	-5
C/C(=C\C(=O)c1ccc(C)o1)Nc1ccc2c(c1)OCO2	-11	?	-21%	?	?	-11
CCN1CCN(C(c2ccc(F)cc2)c2sc3nc(-c4ccco4)nn3c2O)CC1 (centres undefined)	.	5%[59 µM]	77%	14%	-6%	.
Cc1ccc(N2C(=N)/C(=C3/Nc4ccccc4S3)C(c3ccccc3)C2=O)cc1 (centres undefined)	-2	35µM*	-3%	11%	?	-1
CC(=O)c1ccc(O)c(CSc2nncn2C)c1	4	-2%	45%	?	-8%	7
Cc1nc(Nc2ccccc2)sc1C	-9	13µM*	-5%	?	?	-6
CCOC(=O)c1cc2cc(OCc3ccccc3)ccc2nc1C	23	260%	245%	71%	171%	6
O=C(NC1=NCCS1)c1cccc(S(=O)(=O)N2CCOCC2)c1	1	12%[12.7 µM]	22%	3%	-7%	2
CC(C)CCN1CCC(CN2CCNC(=O)C2=O)CC1	2	.	28%	.	89µM*	5
S=C(NCC1CCCO1)N1CCN(c2nc(-c3ccc(Cl)cc3)cs2)CC1 (centres undefined)	-10	?	?	35µM*	?	-14
C[C@H](NC(=O)[C@@H]1Cc2ccccc2CN1)C(=O)Nc1ccc2c(c1)OCCO2	3	16%[0.0925 µM]	21%	-9%	-16%	-4
C[C@H](c1ccccc1)N1C[C@@H](COCc2ccccc2)Oc2cc(N3CC[C@@H](N(C)C)C3)ccc2S1(=O)=O	?	.	.	.	.	-27
N#C/C=C/N1CCC(Cc2ccccc2)CC1	-2	12%	39%	28%	1%	1
COC(=O)C1=C(C)N(Cc2ccco2)C(=O)/C1=C\c1ccc([N+](=O)[O-])cc1	-19	18µM*	-9%	?	?	4
O=c1[nH]c(=S)[nH]c2c1C(c1ccc(Br)cc1)c1c([nH]c(=S)[nH]c1=O)O2	?	1.6µM*	32µM*	22µM*	?	-19
Cc1c(C)c2c(OCC(=O)NCC(=O)NCC(=O)O)cc3c(c2oc1=O)CCC(C)(C)O3	?	18%	17%	2%	20µM*	?
